Measurements published in PubChem BioAssay AID720597 (Broad Institute, 2013).
Results with a measured potency or affinity are listed apart. Unmarked numbers belong to inactive results.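 Rule for the calls: active = fitted half-maximal dose no more than twice the top valid tested dose, for compounds that lower signal; inconclusive = fit invalid, or curve flat with activity between -70 and -30; inactive = potency past limit, curve flat within ±30, or signal increasing.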

Molecular target: NAD-dependent protein deacylase sirtuin-5, mitochondrial (Homo sapiens) (UniProt Q9NXA8)
Sequence (Q9NXA8 whole entry, looked up): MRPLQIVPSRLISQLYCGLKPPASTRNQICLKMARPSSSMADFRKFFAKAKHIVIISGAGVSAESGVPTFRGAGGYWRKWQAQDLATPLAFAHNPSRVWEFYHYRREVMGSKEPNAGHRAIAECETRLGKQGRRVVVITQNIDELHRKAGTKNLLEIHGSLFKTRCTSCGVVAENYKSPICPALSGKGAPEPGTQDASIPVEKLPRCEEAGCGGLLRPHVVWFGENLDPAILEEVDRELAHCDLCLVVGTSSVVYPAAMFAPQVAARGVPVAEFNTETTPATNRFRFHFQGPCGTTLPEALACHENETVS
Test: blockers of sirtuin-5 peptide desuccinylation – biochemical, fluorescence imaging, cherry-pick, set 6, dose response (AID 720597);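 note: lower AMC signal can also come from blocking the trypsin step; 0% = median of neutral control wells and -100% = median of positive control wells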
Settings: Purified SirT5, succinyl-peptide-AMC/trypsin fluorescence; series mostly up to 15 µM; activity change, negative = inhibition: at the top concentration

Row | SMILES | activity change, negative = inhibition
1 | COc1ccc(S(=O)(=O)Nc2ccc3c(c2)C(=O)N([C@H](C)CO)C[C@@H](C)[C@@H](CN(C)Cc2ccc(Cl)c(Cl)c2)O3)cc1 | 6.62%
2 | C[C@@H]1CN([C@H](C)CO)C(=O)c2cc(NC(=O)CCC(F)(F)F)ccc2O[C@@H](C)CCCCO[C@@H]1CN(C)Cc1ccc(C(F)(F)F)cc1 | -23.9%
3 | Cc1ccc(S(=O)(=O)Nc2ccc3c(c2)C(=O)N([C@H](C)CO)C[C@H](C)[C@H](CN(C)Cc2ccc(C(F)(F)F)cc2)OCCCC[C@H](C)O3)cc1 | -13.6%
4 | C[C@@H]1CN([C@@H](C)CO)C(=O)Cc2cc(NS(=O)(=O)c3ccc(Cl)cc3)ccc2O[C@@H]1CN(C)CC1CCCCC1 | 20.2%
5 | C[C@H]1CN([C@@H](C)CO)C(=O)c2cc(C#CC3CCCCC3)cnc2O[C@@H]1CN(C)S(=O)(=O)c1cccc(F)c1 | -18.9%
6 | O=C(NCC[C@@H]1CC[C@H](NS(=O)(=O)c2cccc(F)c2)[C@H](CO)O1)C1CCOCC1 | 5.5%
7 | COc1ccc(S(=O)(=O)N(C)C[C@H]2OCCCC[C@@H](C)Oc3ccc(NS(=O)(=O)c4ccc(F)cc4)cc3C(=O)N([C@H](C)CO)C[C@H]2C)cc1 | 4.18%
8 | O=C(CCN1CCCCC1)N[C@H]1CC[C@H](CC(=O)N2CCC(Cc3ccccc3)CC2)O[C@@H]1CO | -12.6%
9 | Cc1ccc(S(=O)(=O)Nc2ccc3c(c2)C(=O)N([C@@H](C)CO)C[C@H](C)[C@H](CN(C)Cc2ccc(C(F)(F)F)cc2)OCCCC[C@@H](C)O3)cc1 | -7.33%
10 | COc1ccc(C#Cc2ccc3c(c2)[C@]2(C(=O)N3)[C@H](C(=O)N3CCN(c4ncccn4)CC3)[C@H]3C(=O)O[C@H](c4ccccc4)[C@H](c4ccccc4)N3[C@@H]2c2ccc(OCCO)cc2)cc1 | 11%
11 | C[C@@H]1CN([C@H](C)CO)S(=O)(=O)c2ccc(/C=C/c3ccccc3)cc2O[C@@H]1CN(C)C(=O)c1ccc2c(c1)OCO2 | 21.7%
12 | O=C1CN(Cc2ccccc2)C[C@@H]2[C@H](c3ccc(-c4ccccc4)cc3)[C@H](CO)N12 | 2.26%
13 | CCC(=O)N1[C@H](CO)[C@H](c2ccc(-c3ccccc3)cc2)[C@H]1CN(CC)C(C)=O | 2.76%
14 | C[C@@H]1CN([C@@H](C)CO)C(=O)c2cc(NS(=O)(=O)c3ccccc3)ccc2O[C@@H](C)CCCCO[C@H]1CN(C)S(=O)(=O)c1ccc(Cl)cc1 | -18.9%
15 | COc1ccc(S(=O)(=O)Nc2ccc3c(c2)CC(=O)N([C@@H](C)CO)C[C@H](C)[C@H](CN(C)Cc2ccc(Oc4ccccc4)cc2)O3)cc1 | -24.4%
16 | COc1cccc(NC(=O)N2CC(=O)N3[C@H](C2)[C@@H](c2ccc(C#CCC4CCCC4)cc2)[C@@H]3CO)c1 | 34.8%
17 | C[C@H]1CN([C@@H](C)CO)C(=O)c2cc(-c3ccc(C#N)cc3)cnc2O[C@@H]1CN(C)C(=O)Nc1ccc(C(F)(F)F)cc1 | -27.3%
18 | CCCC#Cc1cnc2c(c1)C(=O)N([C@@H](C)CO)C[C@@H](C)[C@H](CN(C)S(=O)(=O)c1cccc(OC)c1)O2 | 11.7%
19 | CCS(=O)(=O)N1CC2(CN(Cc3cccc(Cl)c3)[C@H](CO)c3c2c2ccc(OC)cc2n3C)C1 | 11.6%
20 | CC(C)CC#Cc1ccc2c(c1)O[C@@H](CN(C)C(=O)Nc1ccccc1F)[C@@H](C)CN([C@@H](C)CO)S2(=O)=O | -14.6%

Row | SMILES | activity change, negative = inhibition
21 | C/C=C/c1cnc2c(c1)C(=O)N([C@@H](C)CO)C[C@@H](C)[C@@H](CN(C)C(=O)NC1CCCCC1)O2 | 35.9%
22 | COc1ccccc1-c1ccc2c(c1)O[C@H](CN(C)S(=O)(=O)c1ccc(F)cc1)[C@@H](C)CN([C@@H](C)CO)S2(=O)=O | -8.92%
23 | C[C@H](CO)N1C[C@H](C)[C@H](CN(C)C(=O)c2ccc3c(c2)OCO3)Oc2cc(/C=C/c3ccccc3)ccc2S1(=O)=O | -4.94%
24 | C[C@@H]1CN([C@@H](C)CO)C(=O)Cc2cc(NC(=O)Nc3ccc(F)cc3)ccc2O[C@@H]1CN(C)C | 12.7%
25 | C[C@H](NC(=O)[C@@H]1[C@@H](CO)[C@@H]2Cn3c(cccc3=O)[C@H]1N2Cc1ccccc1)c1ccccc1 | 1.09%
26 | COc1ccc(S(=O)(=O)Nc2ccc3c(c2)C(=O)N([C@H](C)CO)C[C@@H](C)[C@H](CN(C)Cc2ccc(C(F)(F)F)cc2)OCCCC[C@H](C)O3)cc1 | -14.8%
27 | C[C@@H]1CN([C@H](C)CO)S(=O)(=O)c2ccc(/C=C/c3ccccc3)cc2O[C@@H]1CN(C)C(=O)NC1CCCC1 | 16%
28 | C[C@H]1CN([C@@H](C)CO)C(=O)c2cc(NC(=O)CCN3CCOCC3)ccc2O[C@H]1CN(C)C(=O)Nc1ccc2c(c1)OCO2 | 4.04%
29 | C[C@@H](O)C#Cc1ccc([C@@H]2[C@H]3CN(C(=O)c4cccc(F)c4)CCCCN3[C@H]2CO)cc1 | -5.1%
30 | CC(=O)N(C)C[C@@H]1Oc2ncc(C#Cc3cccc(F)c3)cc2C(=O)N([C@H](C)CO)C[C@H]1C | 18.7%
31 | COc1ccc(S(=O)(=O)Nc2ccc3c(c2)C(=O)N([C@H](C)CO)C[C@H](C)[C@H](CN(C)Cc2ccc(C(F)(F)F)cc2)OCCCC[C@H](C)O3)cc1 | 3.57%
32 | C[C@H]1CN([C@@H](C)CO)C(=O)c2cc(NC(=O)C3CC3)ccc2O[C@H]1CN(C)S(=O)(=O)c1cn(C)cn1 | -9.34%
33 | CC(C)NC(=O)N1[C@H](CN(C)C(=O)c2ccccc2)[C@@H](c2ccccc2)[C@@H]1CO | -19.9%
34 | COc1cccc(S(=O)(=O)N(C)C[C@H]2Oc3cc(C4=CCCCC4)ccc3S(=O)(=O)N([C@H](C)CO)C[C@@H]2C)c1 | -20.5%
35 | COc1ccccc1-c1ccc2c(c1)O[C@@H](CN(C)S(=O)(=O)c1ccc(F)cc1)[C@@H](C)CN([C@H](C)CO)S2(=O)=O | 13.8%
36 | C[C@@H]1CN([C@@H](C)CO)S(=O)(=O)c2ccc(C#Cc3ccccc3F)cc2O[C@@H]1CN(C)C(=O)c1ccc2c(c1)OCO2 | -22.3%
37 | COc1ccccc1NC(=O)N[C@H]1CC[C@@H](CCNS(=O)(=O)c2ccc(F)cc2)O[C@@H]1CO | -3.7%
38 | O=C(c1ccc(F)cc1)N1CC(=O)N2[C@H](C1)[C@H](c1ccc(C#CCC3CCCC3)cc1)[C@@H]2CO | -22.1%
39 | C[C@@H]1CN([C@H](C)CO)C(=O)Cc2cc(NC(=O)Nc3ccc(F)cc3)ccc2O[C@@H]1CN(C)C | 1.73%
40 | COc1ccc(S(=O)(=O)N(C)C[C@H]2OCCCC[C@H](C)Oc3ccc(NS(=O)(=O)c4ccc(C)cc4)cc3C(=O)N([C@H](C)CO)C[C@H]2C)cc1 | -17.5%
